Test results: publication PMC12820563, “FoxP3 forms a head-to-head dimer in vivo and stabilizes its multimerization on adjacent microsatellites”
In all, about 16,000 sequences were measured (“rpm ratio (pull-down/input)”: median about 0.94, highest 2% from about 1.7 on). The list comes from a sample in which the highest values are over-represented; it also holds similar and randomly drawn sequences.

Each sequence was assayed against T1, MBP-FoxP1dN (Mus musculus, UniProt P58462 326-579) (assay: PD-seq (MBP pull-down with sequencing); 20 mM Tris-HCl pH 7.5, 100 mM NaCl, 1.5 mM MgCl2, 0.4 uM protein, 0.1 uM dsDNA library, 30 min, room temperature, amylose pull-down; high values mean tight binding). Conditions: protein: recombinant; tags: His6-MBP; chain copies: 2; dsDNA, one strand shown.
T1 sequence: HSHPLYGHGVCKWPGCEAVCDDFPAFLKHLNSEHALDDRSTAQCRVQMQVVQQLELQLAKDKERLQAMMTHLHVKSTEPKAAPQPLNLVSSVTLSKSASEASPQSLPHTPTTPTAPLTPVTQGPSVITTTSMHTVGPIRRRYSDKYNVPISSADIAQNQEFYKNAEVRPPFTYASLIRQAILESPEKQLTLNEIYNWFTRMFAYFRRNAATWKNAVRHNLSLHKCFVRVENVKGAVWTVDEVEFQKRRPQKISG
How it was run: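 The N-terminus-lacking fragment of mouse FoxP3 or FoxP1 carried a His6-MBP tag and was expressed in E. coli. At 0.4 µM it was incubated with 0.1 µM Klenow-filled degenerate double-stranded DNA library for 30 min at room temperature in Tris pH 7.5 buffer with NaCl and MgCl2, and complexes were caught on amylose resin, washed three times, released with proteinase K, PCR-barcoded and Illumina-sequenced. Binding is reads-per-million enrichment of pull-down over input with replicates pooled.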
For “GATGATTGTTCTCCCAGCTGATGAATTTATCTAATCGAGTAAACAAATTTTCCTAATCTTTCTGTTCAAGCGCCATCTAC”, the binding signal was 1.32 RPM ratio (pull-down/input).
In the case of “GATGATTGTTCTCCCAGCTGATGAATTGTTGTGTTCGAGTAAACAAATTTTCCTAATCTTTCTGTTCAAGCGCCATCTAC”, the binding signal is reported as 2.57 RPM ratio (pull-down/input).
For “GATGATTGTTCTCCCAGCTGATGAATTGTGATGATCGAGTAAACAAATTTTCCTAATCTTTCTGTTCAAGCGCCATCTAC”, the binding signal was 1.42 RPM ratio (pull-down/input).
“GATGATTGTTCTCCCAGCTGATGAATTACCCGGTTCGAGTAAACAAATTTTCCTAATCTTTCTGTTCAAGCGCCATCTAC” was tested, and the binding signal was 0.848 RPM ratio (pull-down/input).
For “GATGATTGTTCTCCCAGCTGATGAATTATTTACTTCGAGTAAACAAATTTTCCTAATCTTTCTGTTCAAGCGCCATCTAC”, the binding signal was 2.15 RPM ratio (pull-down/input).
With “GATGATTGTTCTCCCAGCTGATGAATTAAATGCGTCGAGTAAACAAATTTTCCTAATCTTTCTGTTCAAGCGCCATCTAC” the binding signal was 1.43 RPM ratio (pull-down/input).
For “GATGATTGTTCTCCCAGCTGATGAATTCCTTAGATCGAGTAAACAAATTTTCCTAATCTTTCTGTTCAAGCGCCATCTAC”, the binding signal was 0.924 RPM ratio (pull-down/input).
“GATGATTGTTCTCCCAGCTGATGAATTAAAGGTCTCGAGTAAACAAATTTTCCTAATCTTTCTGTTCAAGCGCCATCTAC” was tested, and the binding signal was 0.774 RPM ratio (pull-down/input).
In the case of “GATGATTGTTCTCCCAGCTGATGAATTGGTACCTTCGAGTAAACAAATTTTCCTAATCTTTCTGTTCAAGCGCCATCTAC”, the binding signal is reported as 0.97 RPM ratio (pull-down/input).
For “GATGATTGTTCTCCCAGCTGATGAATTGTGTATCTCGAGTAAACAAATTTTCCTAATCTTTCTGTTCAAGCGCCATCTAC”, the binding signal was 1.67 RPM ratio (pull-down/input).
With “GATGATTGTTCTCCCAGCTGATGAATTGAACTTTTCGAGTAAACAAATTTTCCTAATCTTTCTGTTCAAGCGCCATCTAC” the binding signal was 0.887 RPM ratio (pull-down/input).
With “GATGATTGTTCTCCCAGCTGATGAATTCGACATATCGAGTAAACAAATTTTCCTAATCTTTCTGTTCAAGCGCCATCTAC” the binding signal was 0.996 RPM ratio (pull-down/input).
With “GATGATTGTTCTCCCAGCTGATGAATTTATTGCATCGAGTAAACAAATTTTCCTAATCTTTCTGTTCAAGCGCCATCTAC” the binding signal was 1.62 RPM ratio (pull-down/input).
With “GATGATTGTTCTCCCAGCTGATGAATTTATTACGTCGAGTAAACAAATTTTCCTAATCTTTCTGTTCAAGCGCCATCTAC” the binding signal was 1.11 RPM ratio (pull-down/input).
For “GATGATTGTTCTCCCAGCTGATGAATTCATATTTTCGAGTAAACAAATTTTCCTAATCTTTCTGTTCAAGCGCCATCTAC”, the binding signal was 1.74 RPM ratio (pull-down/input).
In the case of “GATGATTGTTCTCCCAGCTGATGAATTGAGATCATCGAGTAAACAAATTTTCCTAATCTTTCTGTTCAAGCGCCATCTAC”, the binding signal is reported as 0.904 RPM ratio (pull-down/input).
For “GATGATTGTTCTCCCAGCTGATGAATTTATTATCTCGAGTAAACAAATTTTCCTAATCTTTCTGTTCAAGCGCCATCTAC”, the binding signal was 1.41 RPM ratio (pull-down/input).
“GATGATTGTTCTCCCAGCTGATGAATTCCTGTTTTCGAGTAAACAAATTTTCCTAATCTTTCTGTTCAAGCGCCATCTAC” was tested, and the binding signal was 2.04 RPM ratio (pull-down/input).
With “GATGATTGTTCTCCCAGCTGATGAATTGGCTATATCGAGTAAACAAATTTTCCTAATCTTTCTGTTCAAGCGCCATCTAC” the binding signal was 0.923 RPM ratio (pull-down/input).
For “GATGATTGTTCTCCCAGCTGATGAATTATTCGTTTCGAGTAAACAAATTTTCCTAATCTTTCTGTTCAAGCGCCATCTAC”, the binding signal was 1.01 RPM ratio (pull-down/input).
With “GATGATTGTTCTCCCAGCTGATGAATTACCAATCTCGAGTAAACAAATTTTCCTAATCTTTCTGTTCAAGCGCCATCTAC” the binding signal was 0.961 RPM ratio (pull-down/input).
“GATGATTGTTCTCCCAGCTGATGAATTAGCATAGTCGAGTAAACAAATTTTCCTAATCTTTCTGTTCAAGCGCCATCTAC” was tested, and the binding signal was 0.88 RPM ratio (pull-down/input).
For “GATGATTGTTCTCCCAGCTGATGAATTCTACCCCTCGAGTAAACAAATTTTCCTAATCTTTCTGTTCAAGCGCCATCTAC”, the binding signal was 0.797 RPM ratio (pull-down/input).
With “GATGATTGTTCTCCCAGCTGATGAATTAATGTAGTCGAGTAAACAAATTTTCCTAATCTTTCTGTTCAAGCGCCATCTAC” the binding signal was 1.24 RPM ratio (pull-down/input).
In the case of “GATGATTGTTCTCCCAGCTGATGAATTCTGTGTATCGAGTAAACAAATTTTCCTAATCTTTCTGTTCAAGCGCCATCTAC”, the binding signal is reported as 1.79 RPM ratio (pull-down/input).
In the case of “GATGATTGTTCTCCCAGCTGATGAATTTTTGCTATCGAGTAAACAAATTTTCCTAATCTTTCTGTTCAAGCGCCATCTAC”, the binding signal is reported as 1.21 RPM ratio (pull-down/input).
“GATGATTGTTCTCCCAGCTGATGAATTGCGGCTATCGAGTAAACAAATTTTCCTAATCTTTCTGTTCAAGCGCCATCTAC” was tested, and the binding signal was 1.02 RPM ratio (pull-down/input).
In the case of “GATGATTGTTCTCCCAGCTGATGAATTATTTCTATCGAGTAAACAAATTTTCCTAATCTTTCTGTTCAAGCGCCATCTAC”, the binding signal is reported as 1.13 RPM ratio (pull-down/input).
In the case of “GATGATTGTTCTCCCAGCTGATGAATTCATCGTGTCGAGTAAACAAATTTTCCTAATCTTTCTGTTCAAGCGCCATCTAC”, the binding signal is reported as 0.891 RPM ratio (pull-down/input).
“GATGATTGTTCTCCCAGCTGATGAATTAATTGTATCGAGTAAACAAATTTTCCTAATCTTTCTGTTCAAGCGCCATCTAC” was tested, and the binding signal was 1.44 RPM ratio (pull-down/input).
For “GATGATTGTTCTCCCAGCTGATGAATTGATATTTTCGAGTAAACAAATTTTCCTAATCTTTCTGTTCAAGCGCCATCTAC”, the binding signal was 2.4 RPM ratio (pull-down/input).
For “GATGATTGTTCTCCCAGCTGATGAATTTTGAACTTCGAGTAAACAAATTTTCCTAATCTTTCTGTTCAAGCGCCATCTAC”, the binding signal was 0.94 RPM ratio (pull-down/input).
